# Assay results: publication PMC7862700, “An all-to-all approach to the identification of sequence-specific readers for epigenetic DNA modifications on cytosine”
# Tests used:
# Experiment in all cases: DAPPL (digital affinity profiling via proximity ligation, sequencing); 10 mM Tris-HCl pH 7.5, 50 mM NaCl, 1 mM DTT, 4% glycerol, room temperature, 30 min; GST-TFs on glutathione beads, 16-mer random dsDNA library, 0.1% formaldehyde crosslink after washing; high values mean tight binding
# Conditions in all cases: protein: recombinant; tags: N-terminal GST; dsDNA, one strand shown
# [1] = target: T1, FLI1 (Homo sapiens, UniProt Q01543 1-452)
# T1 sequence: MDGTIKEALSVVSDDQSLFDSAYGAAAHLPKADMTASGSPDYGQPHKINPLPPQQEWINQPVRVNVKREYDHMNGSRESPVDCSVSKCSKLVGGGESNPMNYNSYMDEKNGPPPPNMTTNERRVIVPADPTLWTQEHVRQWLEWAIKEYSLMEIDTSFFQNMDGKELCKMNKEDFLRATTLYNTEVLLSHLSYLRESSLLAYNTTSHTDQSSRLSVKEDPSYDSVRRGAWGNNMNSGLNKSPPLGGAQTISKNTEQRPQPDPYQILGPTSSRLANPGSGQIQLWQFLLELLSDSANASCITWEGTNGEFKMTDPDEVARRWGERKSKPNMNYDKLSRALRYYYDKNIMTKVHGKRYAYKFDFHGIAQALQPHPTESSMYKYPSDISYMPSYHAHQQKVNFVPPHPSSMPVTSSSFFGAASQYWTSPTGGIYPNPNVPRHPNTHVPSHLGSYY
# Method in brief: (§1)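 Pools were built from human transcription factors expressed in yeast as GST fusions, captured on glutathione beads and DNA-barcoded, along with a tag-only sample. Incubation with 200 nmole of a 16-mer random double-stranded DNA library lasted 30 min at room temperature in Tris/NaCl/DTT/glycerol buffer, and was followed by washing, 0.1% formaldehyde crosslinking, proximity ligation, PCR amplification and Illumina NextSeq500 sequencing. Binding signal is the quotient of each hexamer's read frequency for a factor and its frequency for the tag-only sample.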
# [2] = target: T2, ELK1 (Homo sapiens, UniProt P19419 1-428)
# T2 sequence: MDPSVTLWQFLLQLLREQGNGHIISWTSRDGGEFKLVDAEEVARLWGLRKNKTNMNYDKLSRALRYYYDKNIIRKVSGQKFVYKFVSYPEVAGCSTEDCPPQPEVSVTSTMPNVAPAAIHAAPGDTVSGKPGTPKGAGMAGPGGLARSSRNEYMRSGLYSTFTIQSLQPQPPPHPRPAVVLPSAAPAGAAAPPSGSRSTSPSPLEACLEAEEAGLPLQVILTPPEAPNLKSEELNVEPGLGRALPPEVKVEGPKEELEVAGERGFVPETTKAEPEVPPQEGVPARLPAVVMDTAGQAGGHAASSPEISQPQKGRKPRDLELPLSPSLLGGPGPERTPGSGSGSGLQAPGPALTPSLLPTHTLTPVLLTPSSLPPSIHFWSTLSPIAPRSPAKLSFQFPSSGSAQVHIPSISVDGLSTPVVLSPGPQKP
# Method in brief: as §1
# [3] = target: T3, GABPA (Homo sapiens, UniProt Q06546 1-454)
# T3 sequence: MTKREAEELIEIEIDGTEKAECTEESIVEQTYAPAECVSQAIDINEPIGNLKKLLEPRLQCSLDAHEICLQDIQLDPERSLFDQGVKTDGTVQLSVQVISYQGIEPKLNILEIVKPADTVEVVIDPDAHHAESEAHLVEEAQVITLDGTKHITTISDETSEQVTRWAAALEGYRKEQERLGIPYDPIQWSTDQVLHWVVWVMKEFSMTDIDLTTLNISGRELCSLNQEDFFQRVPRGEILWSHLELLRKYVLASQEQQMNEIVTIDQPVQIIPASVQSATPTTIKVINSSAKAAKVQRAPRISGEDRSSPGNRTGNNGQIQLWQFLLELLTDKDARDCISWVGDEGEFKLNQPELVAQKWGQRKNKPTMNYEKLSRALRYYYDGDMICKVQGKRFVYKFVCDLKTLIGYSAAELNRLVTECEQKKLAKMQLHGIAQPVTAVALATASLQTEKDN
# Method in brief: as §1
# [4] = target: T4, ERG (Homo sapiens, UniProt P11308 1-479)
# T4 sequence: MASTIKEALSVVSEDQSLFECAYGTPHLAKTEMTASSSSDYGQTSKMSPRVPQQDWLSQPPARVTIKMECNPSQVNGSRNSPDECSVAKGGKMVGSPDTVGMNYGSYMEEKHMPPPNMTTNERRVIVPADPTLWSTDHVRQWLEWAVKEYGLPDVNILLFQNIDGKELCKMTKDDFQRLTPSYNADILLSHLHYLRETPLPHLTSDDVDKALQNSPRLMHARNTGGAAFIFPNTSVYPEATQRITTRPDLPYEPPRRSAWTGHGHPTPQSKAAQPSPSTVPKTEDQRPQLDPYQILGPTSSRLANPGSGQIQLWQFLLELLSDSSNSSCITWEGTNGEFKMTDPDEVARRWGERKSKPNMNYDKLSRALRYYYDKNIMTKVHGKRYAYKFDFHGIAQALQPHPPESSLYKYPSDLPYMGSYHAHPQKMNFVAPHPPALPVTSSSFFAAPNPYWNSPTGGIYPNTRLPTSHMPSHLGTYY
# Method in brief: as §1
# [5] = target: ELF1 (Homo sapiens, UniProt P32519 1-619)
# Method in brief: as §1
# [6] = target: T5, EHF (Homo sapiens, UniProt Q9NZC4 1-300)
# T5 sequence: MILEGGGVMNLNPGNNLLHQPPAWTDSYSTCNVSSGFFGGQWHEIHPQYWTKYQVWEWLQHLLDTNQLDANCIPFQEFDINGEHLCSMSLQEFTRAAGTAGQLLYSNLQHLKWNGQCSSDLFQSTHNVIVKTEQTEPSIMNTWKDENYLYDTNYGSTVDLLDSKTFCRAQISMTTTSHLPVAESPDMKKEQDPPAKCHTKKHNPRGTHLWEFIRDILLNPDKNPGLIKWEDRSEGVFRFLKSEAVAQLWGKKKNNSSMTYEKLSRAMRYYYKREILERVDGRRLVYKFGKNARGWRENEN
# Method in brief: as §1
# [7] = target: SPI1 (Homo sapiens, UniProt P17947 1-270)
# Method in brief: as §1
# [8] = target: SPIB (Homo sapiens, UniProt Q01892 1-262)
# Method in brief: as §1
# [9] = target: T6, ELK3 (Homo sapiens, UniProt P41970 1-407)
# T6 sequence: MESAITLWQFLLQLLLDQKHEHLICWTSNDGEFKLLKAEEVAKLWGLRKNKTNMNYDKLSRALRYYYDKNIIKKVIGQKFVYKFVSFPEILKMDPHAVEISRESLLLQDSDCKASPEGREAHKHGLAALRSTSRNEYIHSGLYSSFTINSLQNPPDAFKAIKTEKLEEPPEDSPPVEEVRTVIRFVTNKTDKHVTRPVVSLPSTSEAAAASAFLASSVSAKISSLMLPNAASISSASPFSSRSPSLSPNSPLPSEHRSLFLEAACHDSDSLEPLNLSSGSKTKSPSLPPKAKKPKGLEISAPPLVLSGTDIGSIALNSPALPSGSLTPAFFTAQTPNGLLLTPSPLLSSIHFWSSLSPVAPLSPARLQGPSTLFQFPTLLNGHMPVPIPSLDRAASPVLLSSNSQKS
# Method in brief: as §1
# Sequence of SPIB (Q01892 whole entry): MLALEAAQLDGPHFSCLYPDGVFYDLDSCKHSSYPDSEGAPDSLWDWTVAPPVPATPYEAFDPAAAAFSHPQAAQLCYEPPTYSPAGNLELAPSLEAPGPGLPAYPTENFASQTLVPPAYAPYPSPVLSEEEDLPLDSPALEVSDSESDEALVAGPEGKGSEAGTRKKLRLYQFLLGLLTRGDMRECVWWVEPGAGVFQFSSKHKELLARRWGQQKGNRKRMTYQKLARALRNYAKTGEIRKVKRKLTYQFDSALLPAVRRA
# Sequence of ELF1 (P32519 whole entry): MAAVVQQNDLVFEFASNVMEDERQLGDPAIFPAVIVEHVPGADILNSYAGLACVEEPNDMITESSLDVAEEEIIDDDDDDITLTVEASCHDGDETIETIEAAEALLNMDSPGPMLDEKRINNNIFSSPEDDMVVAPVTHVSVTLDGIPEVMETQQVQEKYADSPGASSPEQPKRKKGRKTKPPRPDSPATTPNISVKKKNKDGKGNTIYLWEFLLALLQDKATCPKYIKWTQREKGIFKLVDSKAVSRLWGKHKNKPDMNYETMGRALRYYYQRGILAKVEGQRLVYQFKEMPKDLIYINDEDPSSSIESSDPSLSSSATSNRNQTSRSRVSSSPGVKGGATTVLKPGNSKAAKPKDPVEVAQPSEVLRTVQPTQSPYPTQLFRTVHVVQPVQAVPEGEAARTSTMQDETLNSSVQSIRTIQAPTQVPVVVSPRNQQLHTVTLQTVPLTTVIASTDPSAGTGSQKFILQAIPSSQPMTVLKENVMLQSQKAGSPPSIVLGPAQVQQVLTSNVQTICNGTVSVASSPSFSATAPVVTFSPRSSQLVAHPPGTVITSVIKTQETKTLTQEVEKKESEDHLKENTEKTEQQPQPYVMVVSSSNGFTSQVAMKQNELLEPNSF
sequence,measurement,setting,value
TTGGTA,binding signal,[1],"1.23 fold enrichment (6-mer frequency, TF over GST control)"
same,binding signal,[2],"1.3 fold enrichment (6-mer frequency, TF over GST control)"
same,binding signal,[3],"1.22 fold enrichment (6-mer frequency, TF over GST control)"
same,binding signal,[4],"1.13 fold enrichment (6-mer frequency, TF over GST control)"
same,binding signal,[5],"1.19 fold enrichment (6-mer frequency, TF over GST control)"
same,binding signal,[6],"1.21 fold enrichment (6-mer frequency, TF over GST control)"
same,binding signal,[7],"1.23 fold enrichment (6-mer frequency, TF over GST control)"
same,binding signal,[8],"1.33 fold enrichment (6-mer frequency, TF over GST control)"
same,binding signal,[9],"1.2 fold enrichment (6-mer frequency, TF over GST control)"
